# Test results reported in PubChem BioAssay.
# Several values for one entry are separate records, joined by “and”; a condition that tells them apart may be missing. Equal entries are not always repeated. Activity calls are given as the source filed them. Rule as the data show it, unless noted: active = inhibition above about 80%; inactive = the rest.
# How the values were obtained:
# [1] = hESC survival regulators, cell-based (AID 493140; call rule not given here;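 also: cells exposed to compounds for four days before counting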); conditions: human embryonic stem cell survival screen; stronger effect = higher value
# [2] = liver-stage malaria parasite growth inhibition, primary screen, cell-based, HepG2, luciferase luminescence, HepG2 viability (AID 624349; in the data active = parasite load remaining mostly below about 12%, no sharp cut-off; inactive = mostly above about 10%;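 also: 100% = mean of DMSO negative control wells on the same plate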); conditions: P. berghei liver stage in HepG2, luciferase luminescence, concentration not given here; parasite load remaining: stronger effect = lower value; viability: measured here: HepG2 viability without parasites
# [3] = tested on: Aerobactin synthetase IucA (Klebsiella pneumoniae); assay: IucA aerobactin synthetase inhibitors, biochemical, Tocris library, absorbance (AID 1345561; call rule not given here;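 also: 100% = enzyme without compound and 0% = no enzyme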); conditions: purified IucA enzyme assay, absorbance (OD) read-out; stronger effect = lower value;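 tested at 8 µM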
# [4] = sensitizers of A549 cells to miR-34 induction, primary screen, imaging, A549 dox-inducible miR-34, nuclei and caspase counts (AID 1347080;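 active = compounds whose cell count with miR-34 switched on is under 0.7 times the count with it off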); conditions: A549 miR-34 inducible, Hoechst nuclei count, 48 h
# [5] = survival rescue of mitochondrial mutant cells in low glucose, primary screen, MELAS cybrids, Rieske KO mouse fibroblasts, CellTiter-Glo (AID 1508586;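 active = mean z-score across replicates of 1.96 or higher in either the MELAS or the Rieske mutant cell line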;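 also: z relative to plate mean and SD of compound and empty wells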)
# [6] = viability rescue of complex I mutant cybrids, primary screen, cell-based, galactose medium, ATP luminescence (AID 1645843;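 active = z-score of at least 1.8 in each of two replicates, scored against plate mean and spread of sample wells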;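 also: positive z means more ATP and so rescue of galactose-driven cybrid death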); conditions: complex I mutant cybrid cells, 72 h, stronger effect = higher value
# [7] = phospholipid biosynthesis inhibitors in animal cells, primary screen, cell-based, LOPAC library, screen 4 (AID 1347384; call rule not given here); conditions: phospholipid biosynthesis inhibition screen, at 10 µM
# [8] = target: Mitogen-activated protein kinase 7 (Homo sapiens) (UniProt Q13164); assay: ERK5 transactivation activators in reporter cells, primary screen, cell-based, HTS (AID 1508626;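 active = luciferase signal above three times the same-plate solvent-only control wells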;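 also: luciferase driven by Gal4-ERK5 fusion binding five Gal4 sites before minimal TATA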); conditions: HeLa Gal4-ERK5 transactivation, 18 h, at 5 µM, stronger effect = higher value
# Mitogen-activated protein kinase 7 (Homo sapiens), sequence (Q13164 whole entry, looked up, the tested form may be a part): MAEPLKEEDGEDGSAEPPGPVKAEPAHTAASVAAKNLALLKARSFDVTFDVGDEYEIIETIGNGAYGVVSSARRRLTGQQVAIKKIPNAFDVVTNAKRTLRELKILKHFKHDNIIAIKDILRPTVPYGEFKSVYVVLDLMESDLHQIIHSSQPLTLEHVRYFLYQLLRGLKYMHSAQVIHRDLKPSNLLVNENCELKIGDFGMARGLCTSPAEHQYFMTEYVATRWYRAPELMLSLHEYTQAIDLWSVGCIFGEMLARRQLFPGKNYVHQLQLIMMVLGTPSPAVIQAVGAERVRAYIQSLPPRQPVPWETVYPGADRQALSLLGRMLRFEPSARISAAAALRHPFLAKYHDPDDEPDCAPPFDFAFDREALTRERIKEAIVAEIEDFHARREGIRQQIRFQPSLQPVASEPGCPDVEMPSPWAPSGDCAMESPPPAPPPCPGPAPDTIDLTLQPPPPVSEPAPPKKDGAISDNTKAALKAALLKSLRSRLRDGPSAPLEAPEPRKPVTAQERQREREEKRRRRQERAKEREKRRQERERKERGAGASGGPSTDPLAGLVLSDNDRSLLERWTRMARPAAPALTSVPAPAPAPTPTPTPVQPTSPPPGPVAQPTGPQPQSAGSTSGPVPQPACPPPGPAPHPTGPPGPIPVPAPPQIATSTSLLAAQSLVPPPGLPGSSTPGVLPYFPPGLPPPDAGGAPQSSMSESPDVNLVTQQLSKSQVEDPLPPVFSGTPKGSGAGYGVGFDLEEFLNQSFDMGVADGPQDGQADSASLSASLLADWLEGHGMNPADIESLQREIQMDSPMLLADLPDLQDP
# [9] = LFS_MB_P medulloblastoma growth inhibition, cell-based, chromothripsis tumors, cisplatin or BGB combos (AID 1671449); conditions: LFS_MB_P medulloblastoma cells;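 also: cells exposed for 96 hours; 0% = vehicle DMSO and 100% = killing by high DMSO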
# [10] = HDN33 neuroblastoma growth inhibition, cell-based, chromothripsis tumors, cisplatin or BGB combos (AID 1671450); conditions: HDN33 neuroblastoma cells, stronger effect = higher value;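 also: cells exposed to compound for four days; 0% = vehicle DMSO and 100% = cell killing by high DMSO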
# [11] = ICB984 medulloblastoma cell growth inhibition, synergistic combos for chromothripsis tumors, cisplatin or BGB combos (AID 1671451; call rule not given here;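 also: cells exposed for 96 hours before readout; 0% = vehicle DMSO and 100% = killing by high DMSO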); conditions: ICB984 medulloblastoma cells, drug combinations, stronger effect = higher value
# [12] = LFS_MB_1R medulloblastoma cell growth inhibition, synergistic combos for chromothripsis tumors, cisplatin or BGB combos (AID 1671452); conditions: LFS_MB_1R medulloblastoma cells, stronger effect = higher value;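 also: cells exposed for 96 hours before readout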
# [13] = HTB85 osteosarcoma cell growth inhibition, synergistic combos for chromothripsis tumors, BGB or cisplatin IC20 combos (AID 1671453); conditions: HTB85 osteosarcoma cells, drug combinations, stronger effect = higher value;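 also: cells exposed for 96 hours before readout; 0% = vehicle DMSO and 100% = high DMSO killing control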
# [14] = CRL2098 osteosarcoma cell growth inhibition, synergistic combos for chromothripsis tumors, BGB or cisplatin IC20 combos (AID 1671454); conditions: CRL2098 osteosarcoma cells, drug combinations, stronger effect = higher value;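 also: cells exposed for 96 h before readout; 0% = vehicle DMSO and 100% = killing by high DMSO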
# [15] = HD-MB03 medulloblastoma cell growth inhibition, synergistic combos for chromothripsis tumors, BGB or cisplatin IC20 combos (AID 1671455; in the data active = inhibition above about 83%;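 also: 0% = vehicle DMSO and 100% = high DMSO as cytotoxic control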); conditions: HD-MB03 medulloblastoma cells, stronger effect = higher value
# [16] = UWB1.289 ovarian carcinoma cell growth inhibition, synergistic combos for chromothripsis tumors, BGB or cisplatin combos (AID 1671456); conditions: UWB1.289 ovarian carcinoma cells, stronger effect = higher value;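 also: cells exposed to compound for four days; 0% = vehicle DMSO and 100% = killing by high DMSO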
# [17] = LFS_MB_2R medulloblastoma cell growth inhibition, synergistic combos for chromothripsis tumors, cisplatin combos (AID 1671457); conditions: LFS_MB_2R medulloblastoma cells, stronger effect = higher value;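 also: cells exposed to compound for four days before readout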
# [18] = MDA-MB-436 breast carcinoma cell growth inhibition, synergistic combos for chromothripsis tumors, BGB or cisplatin combos (AID 1671458; call rule not given here;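 also: cells exposed for 96 hours; 0% = vehicle DMSO and 100% = killing by high DMSO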); conditions: MDA-MB-436 breast carcinoma growth inhibition, drug combinations, stronger effect = higher value
# [19] = UWB1.289_BRCA1 ovarian cancer growth, cell-based, BGB or cisplatin combinations (AID 1671459); conditions: UWB1.289 BRCA1 ovarian carcinoma, drug combinations, stronger effect = higher value
# [20] = human astrocyte viability loss, single and combined drugs, cytotoxicity control for chromothriptic childhood tumor combination screen, cell-based, BGB or cisplatin IC20 combos (AID 1671460); conditions: Human astrocytes, drug combinations, stronger effect = higher value;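 also: cells exposed to compounds for 96 hours before viability readout; 0% = vehicle and 100% = killing control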
# [21] = growth inhibition of BT084 medulloblastoma cells, cell-based, ICGC_MB145, cisplatin and BGB IC40 combos (AID 1671461); conditions: drug combinations, stronger effect = higher value;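 also: cells exposed to drugs for 96 hours; 0% = vehicle DMSO and 100% = high DMSO full killing control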
# [22] = growth inhibition of RCMB18 medulloblastoma cells, cell-based, cisplatin and BGB IC40 combos (AID 1671462); conditions: stronger effect = higher value;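 also: cells exposed to compound for four days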
# [23] = growth inhibition of CRL1545 osteosarcoma cells, cell-based, cisplatin and BGB IC20 combos (AID 1671464); conditions: stronger effect = higher value;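 also: cells exposed to compound for 96 hours before readout; 0% = vehicle DMSO and 100% = high DMSO killing control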
# [24] = stronger effect = lower value, cell number ratio, induced over uninduced
# [25] = measured here: relative caspase fold change +Dox/-Dox
# [26] = measured here: total cells with miR-34 induction, stronger effect = lower value
# [27] = measured here: total cells without miR-34 induction
# [28] = MELAS cybrid survival, CellTiter-Glo 48 h, stronger effect = higher value
# [29] = Rieske KO mouse fibroblast survival, CellTiter-Glo 72 h
# [30] = measured here: combination with BGB IC40, at 0.05 µM
# [31] = measured here: with BGB IC20 combination, at 0.5 µM
# [32] = measured here: with cisplatin IC20 combination, at 0.5 µM
# [33] = measured here: combination with cisplatin, at 0.5 µM
# [34] = measured here: combination with cisplatin, at 5 µM
structure (smiles),measurement,setting,value
CCN(CC)CCOC(=O)C1(c2ccc([N+](=O)[O-])cc2)CCCC1,survival,[1],10.9 (inactive)
same,parasite load remaining,[2],105% (inactive)
same,viability,[2],84.2%
same,remaining activity,[3],78.5% (inactive)
same,fold change,[4]; [24],0.929 (inactive) and 1.02 (inactive)
same,fold change,[4]; [25],1.89 and 0.688
same,cell count,[4]; [26],8310 and 8650
same,cell count,[4]; [27],8940 and 8460
same,z-score,[5]; [28],0.368 (inactive)
same,z-score,[5]; [29],-0.484
same,z-score,[6],-1.09 (inactive)
N=C(N)SCCc1ccc(OCc2ccc([N+](=O)[O-])cc2)cc1,remaining activity,[3],106% (inactive)
same,fold change,[4]; [24],0.959 (inactive)
same,fold change,[4]; [25],0.93
same,cell count,[4]; [26],5550
same,cell count,[4]; [27],5790
same,outcome,[7],inactive
same,z-score,[6],-0.76 (inactive)
CC(=O)O[C@@H]1C[C@H]2C(C)(C)C(=O)C=C[C@]2(C)[C@H]2CC[C@@]3(C)[C@H](c4ccoc4)OC(=O)[C@H]4O[C@]43[C@@]21C,remaining activity,[3],103% (inactive)
same,fold change,[4]; [24],0.935 (inactive)
same,fold change,[4]; [25],1.22
same,cell count,[4]; [26],4410
same,cell count,[4]; [27],4720
same,luciferase signal,[8],96 AU (inactive)
same,z-score,[6],-0.435 (inactive)
O=C(NC(NC(=S)Nc1ccc(F)c([N+](=O)[O-])c1)C(Cl)(Cl)Cl)C(c1ccccc1)c1ccccc1 (stereo not drawn),parasite load remaining,[2],37.9% (inactive)
same,viability,[2],150%
same,remaining activity,[3],80.1% (inactive)
same,fold change,[4]; [24],0.886 (inactive) and 0.916 (inactive)
same,fold change,[4]; [25],0.378 and 1.21
same,cell count,[4]; [26],1760 and 1260
same,cell count,[4]; [27],1990 and 1380
same,z-score,[5]; [28],-0.482 (inactive)
same,z-score,[5]; [29],-0.549
same,z-score,[6],-0.7 (inactive)
same,inhibition,"[9]; at 0.5 µM, stronger effect = higher value",-14.4% (inactive) and -15.8% (inactive)
same,inhibition,"[9]; measured here: combination with BGB IC20, at 0.005 µM",-15.1% and -22%
same,inhibition,"[9]; measured here: combination with BGB IC40, at 0.005 µM",-12.9% and -23.4%
same,inhibition,[9]; [30],-2.89% and -34.1%
same,inhibition,"[9]; measured here: combination with cisplatin, at 0.5 µM, stronger effect = higher value",-21.5% and -41.9%
same,inhibition,"[9]; measured here: combination with cisplatin, at 5 µM, stronger effect = higher value",-21.2% and -42.7%
same,inhibition,"[10]; BGB combo, at 5 µM",-9.61% and -16%
same,inhibition,[10]; at 0.5 µM,-0.93% (inactive) and -12% (inactive)
same,inhibition,"[10]; cisplatin combo, at 5 µM",-12.1% and -4.83%
same,inhibition,[10]; [31],-8.76% and -21.5%
same,inhibition,[10]; [32],2.56% and -5.96%
same,inhibition,"[10]; single agent, at 5 µM",4.16% and -9.08%
same,inhibition,"[11]; BGB IC20 combo, at 0.005 µM",7.62% and 15.2%
same,inhibition,"[11]; BGB IC40 combo, at 0.005 µM",-20.7% and 11.9%
same,inhibition,"[11]; BGB IC40 combo, at 0.05 µM",35.5% and -11.2%
same,inhibition,[11]; at 0.5 µM,-22.3% (inactive) and -17.8% (inactive)
same,inhibition,"[11]; cisplatin combo, at 0.05 µM",33.7% and -15.2%
same,inhibition,"[11]; cisplatin combo, at 0.5 µM",-13.4% and -3.51%
same,inhibition,"[11]; cisplatin combo, at 5 µM",-12.5% and -33.8%
same,inhibition,"[11]; measured here: 5 uM single agent, at 5 µM",-8.95% and -2.73%
same,inhibition,[12]; at 0.5 µM,4.09% (inactive) and -12.4% (inactive)
same,inhibition,[12]; [30],-23.4% and -14.6%
same,inhibition,[12]; [33],-13.7% and -10.4%
same,inhibition,[12]; [34],30.6% and -30.6%
same,inhibition,[13]; at 0.5 µM,8.95% (inactive) and 0.41% (inactive)
same,inhibition,"[13]; measured here: with BGB IC20, at 0.5 µM",16.1% and 0.127%
same,inhibition,"[13]; measured here: with BGB IC20, at 5 µM",2.8% and -10.9%
same,inhibition,"[13]; measured here: with cisplatin IC20, at 0.5 µM",1.41% and -9.26%
same,inhibition,"[13]; measured here: with cisplatin IC20, at 5 µM",2.01% and -34.1%
same,inhibition,"[13]; single agent, at 5 µM",-3.27% and 7.66%
same,inhibition,[14]; at 0.5 µM,-40.5% (inactive) and -32.4% (inactive)
same,inhibition,"[14]; measured here: combination with BGB at IC20, at 0.5 µM",-40.4% and -25.9%
same,inhibition,"[14]; measured here: combination with cisplatin at IC20, at 0.5 µM",-32.4% and -44.5%
same,inhibition,[15]; at 0.5 µM,-6.28% (inactive) and -0.79% (inactive)
same,inhibition,"[15]; measured here: combo with BGB at IC20, at 0.5 µM",-4.65% and -5.29%
same,inhibition,"[15]; measured here: combo with cisplatin at IC20, at 0.5 µM",-1.73% and -0.093%
same,inhibition,[16]; at 0.5 µM,1.14% (inactive) and 7.56% (inactive)
same,inhibition,"[16]; measured here: inhibition with BGB combination, at 0.05 µM",-13.3% and -2.68%
same,inhibition,"[16]; measured here: inhibition with cisplatin combination, at 0.05 µM",-5.95% and 6.61%
same,inhibition,[17]; at 0.5 µM,-3.23% (inactive) and -7.87% (inactive)
same,inhibition,[17]; [33],-13.3% and -8.76%
same,inhibition,[17]; [34],-66.9% and -2.51%
same,inhibition,[18]; at 0.5 µM,-16.1% (inactive) and -3% (inactive)
same,inhibition,"[18]; measured here: BGB combination, at 0.5 µM",-8.94% and -6.88%
same,inhibition,"[18]; measured here: BGB combination, at 5 µM",-14.6% and -14.8%
same,inhibition,"[18]; measured here: cisplatin combination, at 0.5 µM",-23.9% and -0.178%
same,inhibition,"[18]; measured here: cisplatin combination, at 5 µM",-32.1% and -10.9%
same,inhibition,"[19]; BGB combination, concentration series, at 5 µM",0.384% and 38.2%
same,inhibition,[19]; at 0.5 µM,2.79% (inactive) and 5.22% (inactive)
same,inhibition,"[19]; cisplatin combination, concentration series, at 5 µM",64.5% and 45%
same,inhibition,[20]; at 0.5 µM,6.11% (inactive) and 4.43% (inactive)
same,inhibition,"[20]; measured here: combo with BGB IC20, at 0.5 µM",7.77% and 5.34%
same,inhibition,"[20]; measured here: combo with cisplatin IC20, at 0.5 µM",14.5% and -0.76%
same,inhibition,[21]; at 0.5 µM,-8.03% (inactive) and 6.1% (inactive)
same,inhibition,"[21]; cisplatin combination, at 0.5 µM",5.04% and -12.2%
same,inhibition,"[21]; cisplatin combination, at 5 µM",12.2% and 15.1%
same,inhibition,"[21]; measured here: BGB IC40 combination 0.05 uM, at 0.05 µM",8.16% and -30.4%
same,inhibition,"[21]; single agent, at 5 µM",13.4% and 28.8%
same,inhibition,[22]; at 0.5 µM,-8.16% (inactive) and -14.2% (inactive)
same,inhibition,"[22]; cisplatin combo, at 5 µM",-16.1% and 2.1%
same,inhibition,"[22]; measured here: BGB IC40 combination, at 0.05 µM",-2.84% and -11.5%
same,inhibition,[22]; [33],8.34% and 10.3%
same,inhibition,"[22]; single agent, at 5 µM",-30.9% and -16.7%
same,inhibition,[23]; at 0.5 µM,6.4% (inactive) and -19.7% (inactive)
same,inhibition,[23]; [31],25.3% and -10.2%
same,inhibition,[23]; [32],-5.35% and -26.5%
same,inhibition,"[23]; single agent, at 0.05 µM",5.52% and 12.5%
same,inhibition,"[23]; single agent, at 5 µM",4.21% and -26.5%
